The text below walks through data of article PMC11006913.

What all share (test): PBM; 200 nM protein, PBS
Holding throughout (conditions): dsDNA, one strand shown

Test [1] concerns the target HESX1 (Homo sapiens, UniProt Q9UBX0 95-180, R165K).
Test [2] concerns the target HOXB4 (Homo sapiens, UniProt P17483 148-234).
In test [3] the target is SHOX (Homo sapiens, UniProt O15266 103-189).
Test [4] addresses HESX1 (Homo sapiens, UniProt Q9UBX0 95-180).
The target of a further test is HOXA4 (Homo sapiens, UniProt Q00056 201-287, R217L).
Chain of HOXA4 (Q00056 201-287 R217L): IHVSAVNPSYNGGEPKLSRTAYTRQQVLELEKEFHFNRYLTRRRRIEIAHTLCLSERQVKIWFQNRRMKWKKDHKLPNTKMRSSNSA
Test [5] deals with HOXB4 (Homo sapiens, UniProt P17483 148-234, V174I).
Chain of HOXB4 (Homo sapiens, UniProt P17483 148-234, V174I) (P17483 148-234 V174I): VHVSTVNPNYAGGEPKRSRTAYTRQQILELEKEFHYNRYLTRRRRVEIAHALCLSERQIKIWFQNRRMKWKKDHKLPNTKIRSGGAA
Test [6] has as its target ALX1 (Homo sapiens, UniProt Q15699 118-204, L144V).
Test [7] addresses ALX3 (Homo sapiens, UniProt O95076 139-225, N203Q).
In test [8] the target is SHOX (Homo sapiens, UniProt O15266 103-189, R173C).
Chain of SHOX (Homo sapiens, UniProt O15266 103-189, R173C) (O15266 103-189 R173C): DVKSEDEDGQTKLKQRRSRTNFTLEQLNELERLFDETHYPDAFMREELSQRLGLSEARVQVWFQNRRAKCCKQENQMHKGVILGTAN
Test [9] has as its target ALX1 (Homo sapiens, UniProt Q15699 118-204, L144R).
Test [10] addresses ALX3 (Homo sapiens, UniProt O95076 139-225).
The target of test [11] is PROP1 (Homo sapiens, UniProt O75360 56-141).
Chain of PROP1 (Homo sapiens, UniProt O75360 56-141) (O75360 56-141): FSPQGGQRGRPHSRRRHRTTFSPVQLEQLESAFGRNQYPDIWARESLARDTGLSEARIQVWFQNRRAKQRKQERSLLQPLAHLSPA
Test [12] has as its target HESX1 (Homo sapiens, UniProt Q9UBX0 95-180, R109Q).
The target in test [13] is PROP1 (Homo sapiens, UniProt O75360 56-141, R99H).
Chain of PROP1 (Homo sapiens, UniProt O75360 56-141, R99H) (O75360 56-141 R99H): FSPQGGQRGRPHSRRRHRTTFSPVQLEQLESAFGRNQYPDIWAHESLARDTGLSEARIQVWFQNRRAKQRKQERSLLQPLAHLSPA
Test [14] concerns the target ALX3 (Homo sapiens, UniProt O95076 139-225, L168Q).
Test [15] has as its target HESX1 (Homo sapiens, UniProt Q9UBX0 95-180, P111T).
Test [16] has as its target ALX3 (Homo sapiens, UniProt O95076 139-225, L168V).
The target of test [17] is PROP1 (Homo sapiens, UniProt O75360 56-141, F88S).
Chain of PROP1 (Homo sapiens, UniProt O75360 56-141, F88S) (O75360 56-141 F88S): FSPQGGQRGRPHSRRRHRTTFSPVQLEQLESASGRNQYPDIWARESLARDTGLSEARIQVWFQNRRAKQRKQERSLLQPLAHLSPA
The target in test [18] is HESX1 (Homo sapiens, UniProt Q9UBX0 95-180, F115L).
Chain of HESX1 (Homo sapiens, UniProt Q9UBX0 95-180, F115L) (Q9UBX0 95-180 F115L): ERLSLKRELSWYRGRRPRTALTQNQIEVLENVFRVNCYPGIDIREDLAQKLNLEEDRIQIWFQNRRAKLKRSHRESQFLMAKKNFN
The target of test [19] is ALX3 (Homo sapiens, UniProt O95076 139-225, N203S).
Chain of ALX3 (Homo sapiens, UniProt O95076 139-225, N203S) (O95076 139-225 N203S): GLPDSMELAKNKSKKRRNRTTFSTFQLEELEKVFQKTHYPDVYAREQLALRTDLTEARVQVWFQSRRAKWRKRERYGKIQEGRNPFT

Chain of ALX3 (Homo sapiens, UniProt O95076 139-225) (O95076 139-225): as the sequence (O95076 139-225 N203S) above, with S65N counted along it
Chain of HESX1 (Homo sapiens, UniProt Q9UBX0 95-180, R165K) (Q9UBX0 95-180 R165K): as the sequence (Q9UBX0 95-180 F115L) above, with L21F, R71K counted along it
Chain of ALX1 (Homo sapiens, UniProt Q15699 118-204, L144R) (Q15699 118-204 L144R): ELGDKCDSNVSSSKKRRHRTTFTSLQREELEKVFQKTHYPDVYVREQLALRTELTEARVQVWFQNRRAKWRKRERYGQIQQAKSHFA
Chain of SHOX (Homo sapiens, UniProt O15266 103-189) (O15266 103-189): as the sequence (O15266 103-189 R173C) above, with C71R counted along it
Chain of HESX1 (Homo sapiens, UniProt Q9UBX0 95-180, R109Q) (Q9UBX0 95-180 R109Q): as the sequence (Q9UBX0 95-180 F115L) above, with R15Q, L21F counted along it
Chain of HOXB4 (Homo sapiens, UniProt P17483 148-234) (P17483 148-234): as the sequence (P17483 148-234 V174I) above, with I27V counted along it
Chain of HESX1 (Homo sapiens, UniProt Q9UBX0 95-180, P111T) (Q9UBX0 95-180 P111T): as the sequence (Q9UBX0 95-180 F115L) above, with P17T, L21F counted along it
Chain of HESX1 (Homo sapiens, UniProt Q9UBX0 95-180) (Q9UBX0 95-180): as the sequence (Q9UBX0 95-180 F115L) above, with L21F counted along it
Chain of ALX3 (Homo sapiens, UniProt O95076 139-225, L168Q) (O95076 139-225 L168Q): as the sequence (O95076 139-225 N203S) above, with L30Q, S65N counted along it
Chain of ALX3 (Homo sapiens, UniProt O95076 139-225, L168V) (O95076 139-225 L168V): as the sequence (O95076 139-225 N203S) above, with L30V, S65N counted along it
Chain of ALX1 (Homo sapiens, UniProt Q15699 118-204, L144V) (Q15699 118-204 L144V): as the sequence (Q15699 118-204 L144R) above, with R27V counted along it
Chain of ALX3 (Homo sapiens, UniProt O95076 139-225, N203Q) (O95076 139-225 N203Q): as the sequence (O95076 139-225 N203S) above, with S65Q counted along it

With GTAATTAA, the binding signal in the test with HESX1 [1] is 13.2 upbm affinity estimate (log intensity, higher = more binding, comparable within an allelic series); with HOXB4 [2] it was 13.5 upbm affinity estimate (log intensity, higher = more binding, comparable within an allelic series); in the test with SHOX [3] it was 12.8 upbm affinity estimate (log intensity, higher = more binding, comparable within an allelic series); with HESX1 [4], 13.3 upbm affinity estimate (log intensity, higher = more binding, comparable within an allelic series); with HOXA4, 13.3 upbm affinity estimate (log intensity, higher = more binding, comparable within an allelic series); with HOXB4 [5] it was 14.3 upbm affinity estimate (log intensity, higher = more binding, comparable within an allelic series). The binding signal is 12.2 upbm affinity estimate (log intensity, higher = more binding, comparable within an allelic series) in the test with ALX1 [6]; 8.59 upbm affinity estimate (log intensity, higher = more binding, comparable within an allelic series) with ALX3 [7]; 10.3 upbm affinity estimate (log intensity, higher = more binding, comparable within an allelic series) with SHOX [8]; 11.8 upbm affinity estimate (log intensity, higher = more binding, comparable within an allelic series) in the test with ALX1 [9]; 12.9 upbm affinity estimate (log intensity, higher = more binding, comparable within an allelic series) with ALX3 [10]; 11.9 upbm affinity estimate (log intensity, higher = more binding, comparable within an allelic series) in the test with PROP1 [11]. Moreover, the binding signal with HESX1 [12] was 9.89 upbm affinity estimate (log intensity, higher = more binding, comparable within an allelic series); in the test with PROP1 [13], 11.8 upbm affinity estimate (log intensity, higher = more binding, comparable within an allelic series); with ALX3 [14], 11.2 upbm affinity estimate (log intensity, higher = more binding, comparable within an allelic series); with HESX1 [15] it was 11.8 upbm affinity estimate (log intensity, higher = more binding, comparable within an allelic series); in the test with ALX3 [16] it was 10.8 upbm affinity estimate (log intensity, higher = more binding, comparable within an allelic series); with PROP1 [17] it was 7.99 upbm affinity estimate (log intensity, higher = more binding, comparable within an allelic series). The binding signal with HESX1 [18] is 8.12 upbm affinity estimate (log intensity, higher = more binding, comparable within an allelic series); in the test with ALX3 [19] it was 8.7 upbm affinity estimate (log intensity, higher = more binding, comparable within an allelic series).

In the case of AATTAATG, the binding signal with HESX1 [1] was 12.1 upbm affinity estimate (log intensity, higher = more binding, comparable within an allelic series); with HOXB4 [2], 13.4 upbm affinity estimate (log intensity, higher = more binding, comparable within an allelic series); with SHOX [3], 11.8 upbm affinity estimate (log intensity, higher = more binding, comparable within an allelic series); with HESX1 [4], 12.1 upbm affinity estimate (log intensity, higher = more binding, comparable within an allelic series); in the test with HOXA4, 12.5 upbm affinity estimate (log intensity, higher = more binding, comparable within an allelic series); in the test with HOXB4 [5], 14 upbm affinity estimate (log intensity, higher = more binding, comparable within an allelic series). Moreover, the binding signal with ALX1 [6] was 11.9 upbm affinity estimate (log intensity, higher = more binding, comparable within an allelic series); with ALX3 [7] it was 8.41 upbm affinity estimate (log intensity, higher = more binding, comparable within an allelic series); with SHOX [8], 9.48 upbm affinity estimate (log intensity, higher = more binding, comparable within an allelic series); with ALX1 [9], 11.5 upbm affinity estimate (log intensity, higher = more binding, comparable within an allelic series); with ALX3 [10], 12.6 upbm affinity estimate (log intensity, higher = more binding, comparable within an allelic series); in the test with PROP1 [11] it was 11.4 upbm affinity estimate (log intensity, higher = more binding, comparable within an allelic series). Also, the binding signal is 9.35 upbm affinity estimate (log intensity, higher = more binding, comparable within an allelic series) with HESX1 [12]; 11.3 upbm affinity estimate (log intensity, higher = more binding, comparable within an allelic series) in the test with PROP1 [13]; 10.7 upbm affinity estimate (log intensity, higher = more binding, comparable within an allelic series) with ALX3 [14]; 10.7 upbm affinity estimate (log intensity, higher = more binding, comparable within an allelic series) with HESX1 [15]; 10.3 upbm affinity estimate (log intensity, higher = more binding, comparable within an allelic series) with ALX3 [16]; 7.86 upbm affinity estimate (log intensity, higher = more binding, comparable within an allelic series) with PROP1 [17]. Also, the binding signal is 7.83 upbm affinity estimate (log intensity, higher = more binding, comparable within an allelic series) in the test with HESX1 [18] and 8.55 upbm affinity estimate (log intensity, higher = more binding, comparable within an allelic series) with ALX3 [19].

For AATTAATA, the binding signal in the test with HESX1 [1] was 12.2 upbm affinity estimate (log intensity, higher = more binding, comparable within an allelic series); in the test with HOXB4 [2], 13.2 upbm affinity estimate (log intensity, higher = more binding, comparable within an allelic series); in the test with SHOX [3] it was 12 upbm affinity estimate (log intensity, higher = more binding, comparable within an allelic series); in the test with HESX1 [4], 12.1 upbm affinity estimate (log intensity, higher = more binding, comparable within an allelic series); in the test with HOXA4 it was 12.3 upbm affinity estimate (log intensity, higher = more binding, comparable within an allelic series); with HOXB4 [5], 13.9 upbm affinity estimate (log intensity, higher = more binding, comparable within an allelic series). Moreover, the binding signal with ALX1 [6] was 11.8 upbm affinity estimate (log intensity, higher = more binding, comparable within an allelic series); with ALX3 [7], 8.72 upbm affinity estimate (log intensity, higher = more binding, comparable within an allelic series); with SHOX [8] it was 9.56 upbm affinity estimate (log intensity, higher = more binding, comparable within an allelic series); in the test with ALX1 [9], 11.6 upbm affinity estimate (log intensity, higher = more binding, comparable within an allelic series); with ALX3 [10], 12.5 upbm affinity estimate (log intensity, higher = more binding, comparable within an allelic series); with PROP1 [11] it was 11.3 upbm affinity estimate (log intensity, higher = more binding, comparable within an allelic series). Also, the binding signal with HESX1 [12] was 9.32 upbm affinity estimate (log intensity, higher = more binding, comparable within an allelic series); with PROP1 [13], 11.4 upbm affinity estimate (log intensity, higher = more binding, comparable within an allelic series); with ALX3 [14], 10.7 upbm affinity estimate (log intensity, higher = more binding, comparable within an allelic series); with HESX1 [15], 10.8 upbm affinity estimate (log intensity, higher = more binding, comparable within an allelic series); in the test with ALX3 [16] it was 10.3 upbm affinity estimate (log intensity, higher = more binding, comparable within an allelic series); in the test with PROP1 [17], 8.02 upbm affinity estimate (log intensity, higher = more binding, comparable within an allelic series). The binding signal in the test with HESX1 [18] is 8.27 upbm affinity estimate (log intensity, higher = more binding, comparable within an allelic series); in the test with ALX3 [19], 8.82 upbm affinity estimate (log intensity, higher = more binding, comparable within an allelic series).

Consider GGTAATTA, for which the binding signal with HESX1 [1] is 13.1 upbm affinity estimate (log intensity, higher = more binding, comparable within an allelic series); with HOXB4 [2], 13.7 upbm affinity estimate (log intensity, higher = more binding, comparable within an allelic series); with SHOX [3] it was 12.7 upbm affinity estimate (log intensity, higher = more binding, comparable within an allelic series); with HESX1 [4] it was 13.2 upbm affinity estimate (log intensity, higher = more binding, comparable within an allelic series); with HOXA4, 13.2 upbm affinity estimate (log intensity, higher = more binding, comparable within an allelic series); with HOXB4 [5], 14.4 upbm affinity estimate (log intensity, higher = more binding, comparable within an allelic series). In addition, the binding signal with ALX1 [6] is 12.1 upbm affinity estimate (log intensity, higher = more binding, comparable within an allelic series); in the test with ALX3 [7], 8.47 upbm affinity estimate (log intensity, higher = more binding, comparable within an allelic series); with SHOX [8] it was 10 upbm affinity estimate (log intensity, higher = more binding, comparable within an allelic series); in the test with ALX1 [9], 11.8 upbm affinity estimate (log intensity, higher = more binding, comparable within an allelic series); with ALX3 [10], 12.8 upbm affinity estimate (log intensity, higher = more binding, comparable within an allelic series); with PROP1 [11], 11.9 upbm affinity estimate (log intensity, higher = more binding, comparable within an allelic series). The binding signal in the test with HESX1 [12] is 9.54 upbm affinity estimate (log intensity, higher = more binding, comparable within an allelic series); in the test with PROP1 [13], 11.8 upbm affinity estimate (log intensity, higher = more binding, comparable within an allelic series); in the test with ALX3 [14] it was 11 upbm affinity estimate (log intensity, higher = more binding, comparable within an allelic series); with HESX1 [15], 11.7 upbm affinity estimate (log intensity, higher = more binding, comparable within an allelic series); with ALX3 [16], 10.7 upbm affinity estimate (log intensity, higher = more binding, comparable within an allelic series); with PROP1 [17], 7.94 upbm affinity estimate (log intensity, higher = more binding, comparable within an allelic series). The binding signal with HESX1 [18] is 8.04 upbm affinity estimate (log intensity, higher = more binding, comparable within an allelic series); with ALX3 [19], 8.62 upbm affinity estimate (log intensity, higher = more binding, comparable within an allelic series).
